# Experimental data taken from PubChem BioAssay AID526 (National Center for Advancing Translational Sciences (NCATS), 2006).
# The whole screen tested about 67,000 compounds, of which fewer than 10 were called active. Only a sample is shown. Unmarked numbers belong to inactive results. The call rests on the fitted dose curve; in most records, active means well fitted activation curve with a large enough effect (not every such curve was filed as active); inconclusive means small, poorly fitted or top-dose-only effect, or another doubt; inactive means no such curve, though single readings can be large or run the other way.
# Assay: Ubiquitin-GFP Assay
# Conditions: Ubiquitin-GFP reporter cells, proteasome inhibition, GFP fluorescence, untreated = 0%, 10 µM MG-132 = 100%; series mostly up to 45.9 µM
# Excerpt: NIH Chemical Genomics Center [NCGC]
# NIH Molecular Libraries Screening Centers Network [MLSCN]
# The ubiquitin-proteasome pathway is present within all eukaryotic cells and plays roles in normal cellular functions and disease-related dysfunction. Proteins are tagged with a poly-ubiquitin chain that targets them for the proteasome, a multimeric protease, that degrades the protein into peptides and free ubiquitin. The proteasome has a key role in regulating cell cycle and growth and is known to control the levels of cyclins and CDK inhibitors as well as tumor suppressor proteins. Additionally, the activation of NF- B is controlled by ubiquitin-labeling and degradation of the inhibitory protein I B . […] With this in mind, proteasome inhibitors such as MG-132 and PS-341 have been used to inhibit tumor cell growth.
# A cellular assay for ubiquitin-proteasome function was used to find chemical probes of this pathway. The assay used an ubiquitin-GFP construct expressed in U2OS cells (BioImage). Under basal conditions little GFP can be detected as it is degraded by the proteasome. However, treatment of the cells with a proteasome inhibitor such as MG-132 results in a rise in GFP levels that can be detected in as little as four hours. We used the Acumen-Explorer laser plate cytometer having a 488 nm laser as an excitation light source to detect the GFP. Compounds were screened in 1536-well plates using qHTS with a concentration-titration series range that varied from 46 uM to 2.9 nM.
# NCGC Assay Protocol Summary:
# Cells (U20S ps 2042) expressing ubiquitin (G76V-GFP) were maintained in DMEM with Glutamax-1 and high glucose, 10% FBS, 1% (v/v) penicillin-streptomycin, 0.5 mg/mL Geneticin (G418). The cells were seeded in 1536-well plates using a solenoid-based dispenser at 700 cells/5ul in DMEM medium with Glutamax-1 and high glucose containing 0.5% FBS, w/o phenol red, 25 mM HEPES. The plates were incubated at 37 °C/5% CO2 overnight. Then 23 nl of MG-132 in DMSO was added to the control wells at a final concentration of 10 uM. Next, 23 nL of library compounds in DMSO were added to the sample wells. The plates were incubated for 4 hrs at 37 °C/5% CO2. Following this incubation the plates were read on the Acumen using a cell object definition of 15 to 100 um in width and depth and a window of Total Intensity of between 77,200 and 2,720,000 FLU to enumerate GFP-expressing cells.
# The %Activity was determined from the basal and MG-132 treated control wells. %Activity was determined by normalizing to the difference in signal between basal cells (0% Activity) and cells incubated with 10 uM of the proteasome inhibitor MG-132 (100% Activity). Concentration-response curves were fitted to the signals arising from the GFP fluorescence.
# Assay Protocol Summary Table
# Sequence Parameter Value Description
# 2. Time O/N 37C incubation
# 4. Compound 23 nL Libraries (46 uM to 2.9 nM)
# 5. Time 4 hr 37C incubation
# 6. Detector Acumen Total Intensity, GFP fluorescence (488 ex/515 em)
# Keywords: NIH Roadmap, MLSCN, MLI, MLSMR, BioImage, proteasome, ubiquitin-GFP, qHTS, NCGC
row,SMILES,activation (GFP accumulation)
1,O=C(CCN1C(=O)c2ccccc2C1=O)Nc1ccncc1,inactive
2,Clc1ccccc1-c1cc(NCCN2CCOCC2)ncn1,inactive
3,CCCS(=O)(=O)N1CCCC(C(=O)NCc2ccco2)C1 (stereo not drawn),inactive
4,COc1ccc(-c2noc(CN(C)S(=O)(=O)c3ccc(C)cc3)n2)cc1,inactive
5,Cc1nc2cnc(Nc3ccccc3)nc2n(C[C@H]2CCCO2)c1=O,inactive
6,COc1ccccc1CNc1cc(-c2ccccc2CN(C)C)ncn1,inactive
7,CCn1c(=N)c(C(=O)NCCCOC)cc2c(=O)n3cccc(C)c3nc21,inactive
8,Oc1ccc(Cn2cc[nH]c2=S)cc1,inactive
9,O=C(Nc1cccc(F)c1)N1CCC2(CC1)CCN(S(=O)(=O)c1ccccc1)CC2,inactive
10,CCOc1ccc(N=NS(=O)(=O)O)cc1,-2.9% [at 9.17 µM]
11,NC(=S)c1ccc(C(N)=S)o1,inactive
12,COc1ccc(CN2CC(C(=O)NCCN3CCN(c4ccccc4F)CC3)CC2=O)cc1 (stereo not drawn),inactive
13,COC(=O)c1ccc2c(c1)S(=O)(=O)NC(=NCCCN1CCOCC1)S2,inactive
14,CN(C(=O)CN(CCO)CC(=O)N(C)C(C)(C)Cc1ccccc1)C(C)(C)Cc1ccccc1,inactive
15,O=C(O)C1=CCCN(CCON=C(c2ccccc2)c2ccccc2)C1,inactive
16,CCS(=O)(=O)N1CCCC(C(=O)NCCCN(C)Cc2ccccc2)C1 (stereo not drawn),inactive
17,COC(=O)C1(S(=O)(=O)C2(C(=O)OC)CCCC2)CCCC1,inactive
18,CC(C)[C@H](CO)Nc1nc(Nc2cc(N)cc(Cl)c2)c2ncn(C(C)C)c2n1,inactive
19,O=c1cc(-c2ccc(O)c(O)c2)oc2cccc(O)c12,inactive
20,CC(C)NC[C@H](O)c1ccc2ccccc2c1,inactive
21,CCOC(=O)c1sc(NC(=O)CSc2nnc(-c3ccco3)o2)c(C(=O)OCC)c1C,inactive
22,CN1CCN(Cc2nc3c(c(=O)n(C)c(=O)n3C)n2Cc2cccc3ccccc23)CC1,inactive
23,O=C(O)[C@@H](S)[C@H](S)C(=O)O,4.35% [at 9.17 µM]
24,COC(=O)c1ccc(NC(=O)C(C)N2C(=O)c3ccccc3C2=O)cc1 (stereo not drawn),inactive
25,CC(=O)N1CCC2(CC1)CCN(c1ccncc1)CC2,inactive
26,COCCn1c(=O)c(-c2ccc(OC)cc2)nc2cnc(Oc3cccc(Cl)c3)nc21,inactive
27,Cc1cccc(OCc2nnc(SCn3nnc4ccccc4c3=O)o2)c1,inactive

row,SMILES,activation (GFP accumulation)
1,Fc1cccc(/C=N\N=C/c2cccc(F)c2)c1,inactive
2,COc1ccc(CNc2ncnc3ccc(-c4cccnc4)cc23)c(OC)c1,inactive
3,CC(C)(C)Nc1c(N)c(=O)oc2ccccc12,-4.55% [at 9.17 µM]
4,COc1ccccc1N1CCN(C[C@@H]2CN3C(=O)N(C)c4ccccc4C3=N2)CC1,inactive
5,CC[C@]1(C)CC(=O)NC1=O,inactive
6,Cc1cc(=O)[nH]c(SCc2cc(Cl)ccc2OC(F)F)n1,inactive
7,COc1ccc(NC(C)=O)cc1NC(=O)CN1CCN(C2c3ccccc3-c3ccccc32)CC1,inactive
8,COCC(=O)Nc1nnc(COc2ccccc2)s1,inactive
9,O=C(O)Cc1ccc(-c2ccccc2)cc1,inactive
10,CCCS(=O)(=O)N1CCN(C(=O)c2cccs2)CC1,inactive
11,CC1=C(C(=O)OC2CCCCC2)C(c2cccnc2)n2ncnc2N1 (stereo not drawn),inactive
12,C1=C(N2CCOCC2)/C(=C/c2nc3ccccc3[nH]2)CC1,-10.8% [at 9.17 µM]
13,O=C(CSc1nnc(-c2cccnc2)n1Cc1ccco1)c1ccc(Cl)cc1,inactive
14,CC(C)(CSc1nncn1/N=C/c1ccco1)NS(=O)(=O)c1ccc(Cl)cc1,inactive
15,CCC(c1nnnn1Cc1ccco1)N(CCc1ccccc1)Cc1cc2cccc(C)c2[nH]c1=O (stereo not drawn),inactive
16,CC(C(=O)O)N1C(=O)c2cccc3cccc1c23 (stereo not drawn),inactive
17,CC[N+](C)(CC)CCC[n+]1c(-c2ccccc2)c2cc(N)ccc2c2ccc(N)cc21,inactive
18,CC1(C)S[C@@H]2[C@@H](NC(=O)[C@@H](N)c3ccccc3)C(=O)N2[C@H]1C(=O)O,inactive
19,Cc1ccc(CNC(=O)C2CC(=O)N(C3CCCCCCC3)C2)cc1 (stereo not drawn),inactive
20,COc1ccccc1-n1nnnc1S(=O)(=O)Cc1ccc(Cl)cc1,inactive
21,Cc1nc(N2CCN(c3ncccn3)CC2)c2oc3ccccc3c2n1,inactive
22,CSc1ccc(S(=O)(=O)Nc2cccc(F)c2)cc1,inactive
23,O=C(NCc1cccs1)C1CCN(S(=O)(=O)c2ccc3c(c2)OCCO3)CC1,inactive
24,O=S(=O)(O)c1ccc(O)c2ncccc12.O=S(=O)(O)c1ccc(O)c2ncccc12.[Zn],2.9% [at 9.17 µM]
25,CN(C)c1ccc(CNC23CN4CN(CN(C4)C2)C3)cc1,inactive
26,CCCn1c(C(O)c2cc(OC)ccc2OC)nc2ccccc21 (stereo not drawn),inactive
